# Measured values reported in the supplement of paper PMC12808144.
# Unmarked numbers belong to inactive results.
# System: NHEM-hTERT
# Assay: cell viability relative to DMSO control (fraction of DMSO control); higher = less cytotoxic, active = 0.5 or less
# Conditions: 1 µM; 120 h
# Procedure, shortened: (§1)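 For 120 h, duplicate wells of 384-well plates held 1 µM of each of 315 approved anti-cancer drugs (TargetMol), spotted acoustically before cells were added in 40 µl per well. Immortalized NHEM-hTERT melanocytes were seeded at 2500/well, and patient-derived Mel-DCC-11 plus its resistant subline Mel-DCC-11-R at 1500/well. The subline was run both without and with 8 µM of its selecting drug, and ATPlite 1step luminescence was read. Viability was normalised to vehicle-treated wells and averaged over the two replicates.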
row,SMILES,cell viability
1,CC[C@]1(O)C[C@H]2CN(CCc3c([nH]c4ccccc34)[C@@](C(=O)OC)(c3cc4c(cc3OC)N(C=O)[C@H]3[C@@](O)(C(=O)OC)[C@H](OC(C)=O)[C@]5(CC)C=CCN6CC[C@]43[C@@H]65)C2)C1.O=S(=O)(O)O [Vincristine sulfate],0.642
2,CC(=O)c1c(C)c2cnc(Nc3ccc(N4CCNCC4)cn3)nc2n(C2CCCC2)c1=O.Cl [Palbociclib hydrochloride],1.05
3,COc1cc([C@@H]2c3cc4c(cc3[C@@H](O[C@@H]3O[C@@H]5CO[C@@H](C)O[C@H]5[C@H](O)[C@H]3O)C3COC(=O)C32)OCO4)cc(OC)c1O (some centres undefined) [Etoposide],0.798
4,CC1=C(/C=C/C(C)=C/C=C/C(C)=C\C(=O)O)C(C)(C)CCC1 [Isotretinoin],1.04

# System: Mel-DCC-11-R
# Assay: cell viability relative to DMSO control (fraction of DMSO control); higher = less cytotoxic, active = 0.8 or less
# Conditions: 1 µM; 120 h; vemurafenib co-treatment 0 µM
# Procedure, shortened: as §1
row,SMILES,cell viability
1,N.N.O=C([O-])C1(C(=O)[O-])CCC1.[Pt+2] [Carboplatin],0.973
2,S=P(N1CC1)(N1CC1)N1CC1 [Triethylenethiophosphoramide],0.91
3,CC1(C)CCC(C)(C)c2cc(NC(=O)c3ccc(C(=O)O)cc3)ccc21 [Tamibarotene],0.958
4,CC[C@@H](CO)NCCN[C@@H](CC)CO.Cl.Cl [Ethambutol dihydrochloride],0.965
5,CO[C@H]1C[C@@H]2CC[C@@H](C)[C@@](O)(O2)C(=O)C(=O)N2CCCC[C@H]2C(=O)O[C@H]([C@H](C)C[C@@H]2CC[C@@H](OC(=O)C(C)(CO)CO)[C@H](OC)C2)CC(=O)[C@H](C)/C=C(\C)[C@@H](O)[C@@H](OC)C(=O)[C@H](C)C[C@H](C)/C=C/C=C/C=C/1C [Temsirolimus],1.53
6,O=C(CCCCCCC(=O)Nc1ccccc1)NO [Vorinostat],0.923
7,O=c1[nH]c(=O)n(C2CCCO2)cc1F (centres undefined) [Tegafur],0.895
8,CCCCc1nc2cc(/C=C/C(=O)NO)ccc2n1CCN(CC)CC [Pracinostat],0.699 (active)
9,C#CCC(Cc1cnc2nc(N)nc(N)c2n1)c1ccc(C(=O)N[C@@H](CCC(=O)O)C(=O)O)cc1 (some centres undefined) [Pralatrexate],0.982
10,CCCCCOC(=O)Nc1nc(=O)n([C@@H]2O[C@H](C)[C@@H](O)[C@H]2O)cc1F [Capecitabine],1.04
11,CC1(C)[C@@H](O[C@H]2O[C@H](C(=O)O)[C@@H](O)[C@H](O)[C@H]2OC2O[C@H](C(=O)O)[C@@H](O)[C@H](O)[C@H]2O)CC[C@]2(C)[C@H]3C(=O)C=C4[C@@H]5C[C@@](C)(C(=O)O)CC[C@]5(C)CC[C@@]4(C)[C@]3(C)CC[C@@H]12 (some centres undefined) [Glycyrrhizin],1.06
12,COC(=O)c1ccc2c(c1)NC(=O)/C2=C(\Nc1ccc(N(C)C(=O)CN2CCN(C)CC2)cc1)c1ccccc1 [Nintedanib],1.01
13,COC(=O)C[C@](O)(CCCC(C)(C)O)C(=O)O[C@@H]1C(OC)=CC23CCCN2CCc2cc4c(cc2[C@H]13)OCO4 (some centres undefined) [Homoharringtonine],0.0454 (active)
14,CCCCCCNC(=O)n1cc(F)c(=O)[nH]c1=O [Carmofur],1.12
15,COc1cc([C@@H]2c3cc4c(cc3[C@@H](O[C@@H]3O[C@@H]5CO[C@@H](c6cccs6)O[C@H]5[C@H](O)[C@H]3O)[C@H]3COC(=O)[C@H]23)OCO4)cc(OC)c1O [Teniposide],1.39
16,C=CC(=O)Nc1cccc(Nc2nc(Nc3ccc(N4CCN(C(C)=O)CC4)cc3OC)ncc2C(F)(F)F)c1 [Rociletinib],0.855
17,CO[C@@]12[C@H](COC(N)=O)C3=C(C(=O)C(C)=C(N)C3=O)N1C[C@@H]1N[C@@H]12 [Mitomycin C],1.6
18,COC(=O)C1=C(C)NC(C)=C(C(=O)OC)C1c1ccccc1[N+](=O)[O-] [Nifedipine],1.1
19,CC(C)(C)c1nc(-c2cccc(NS(=O)(=O)c3c(F)cccc3F)c2F)c(-c2ccnc(N)n2)s1 [Dabrafenib],1.03
20,COc1cc(Nc2c(C#N)cnc3cc(OCCCN4CCN(C)CC4)c(OC)cc23)c(Cl)cc1Cl [Bosutinib],0.914
21,CCN(CC)CCOc1ccc2c(c1)C(=O)c1cc(OCCN(CC)CC)ccc1-2.Cl.Cl [Tilorone dihydrochloride],0.883
22,COc1cc(NS(C)(=O)=O)ccc1Nc1c2ccccc2nc2ccccc12 [Amsacrine],1.06
23,CC[C@@]1(O)C(=O)OCc2c1cc1n(c2=O)Cc2cc3c(CN(C)C)c(O)ccc3nc2-1.Cl [Topotecan hydrochloride],0.645 (active)
24,CC(C)C[C@H](NC(=O)[C@H](Cc1ccccc1)NC(=O)c1cnccn1)B(O)O [Bortezomib],0.0464 (active)
25,CC1=C(/C=C/C(C)=C/C=C/C(C)=C\C(=O)O)C(C)(C)CCC1 [Isotretinoin],0.938
